# Laboratory results: PubChem BioAssay (NCI)
# About 79,000 compounds went through this panel and 15% of them were active in at least one assay; those are over-represented in the sample as a whole. Values without a mark were called inactive. The source made the active and inactive calls. Rule as the data show it: active = growth inhibition above about 70%; inactive = the rest.
# Experiment: NCI Yeast Anticancer Drug Screen. Data for the rad18 strain (AID 177)
# Details: S. cerevisiae rad18 mutant growth inhibition; at 1.2 µM; stronger effect = higher value
# Method in brief: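 Vehicle-treated cultures served as the baseline for scoring compound-induced growth inhibition in DNA-repair-mutant yeast.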
row,Structure (SMILES),growth inhibition
1,CC1CCN(CCC(=O)c2ccc(Cl)cc2)CC1,5%
2,CCCCCCCCCCCCCCC(C(=O)[O-])[n+]1ccccc1 (stereo not given),3%
3,CNC1C(OC2C(OC3C(O)C(O)C(N=C(N)N)C(O)C3N=C(N)N)OC(C)C2(O)CO)OC(CO)C(O)C1O (stereo not given),1%
4,O=C(O)c1ccccc1-c1ccccc1C(=O)Nc1ccc2c(c1)Cc1ccccc1-2,4%
5,O=[N+]([O-])c1cccc2nc3ccccc3c(NCCCN3CCOCC3)c12,96% (active)
6,C=CC(C)(O)CCC1C(=C)C(O)CC2C(C)(C)CCCC12C (stereo not given),-14%
7,CN1c2ccc(Cl)cc2C(=O)NC1c1ccc([N+](=O)[O-])s1 (stereo not given),3%
8,[O-][n+]1c2ccc(O)cc2nc2ccc(Br)cc21,5%
9,O=C1c2ccccc2-c2nc3ccccc3nc21,-47%
10,CCCCN1C(=O)N(c2ccc(OCC)cc2)C2N(CCCC)C1C(C)(C)C2(C)C (stereo not given),-7%
11,CO[C@H]1C[C@](C)(O)Cc2cc3c(c(O)c21)C(=O)c1c(O)cc2c(c1C3=O)O[C@@H]1O[C@@]2(C)[C@H](O)[C@@H](N(C)C)[C@@H]1O,-27%
12,COc1cc2c(cc1[N+](=O)[O-])C(=O)C(Br)(Br)CCC2,33%
13,O=C1OC(CCl)CN1/N=C/c1ccc([N+](=O)[O-])o1 (stereo not given),45%
14,CN(C)CCOc1ccc2c(c1)C/C(=C/c1ncc([N+](=O)[O-])n1C)C2=O,83% (active)
15,CCCCCCCCCCCCCCCCCCN(C)CC(COP(=O)([O-])OCC[N+](C)(C)C)OC (stereo not given),-6%
